HP1b chromo inh – HTS for Inhibitors of HP1-beta Chromodomain Interactions with Methylated Histone Tails; Chromobox protein homolog 1 (Homo sapiens), P83916; AlphaScreen HP1-beta / biotin-H3K9me3 peptide binding; Potency, µM (series often up to 114 µM), inactives show top-dose activity change, negative = inhibition, most hits filed as inhibitors; actives 0.56% (n = 390,000); AID 540317, 2011; note: potency is the fitted concentration of half-maximal effect; nearly all actives have a fitted effect of over 70% in size
Target sequence (P83916 whole entry, looked up): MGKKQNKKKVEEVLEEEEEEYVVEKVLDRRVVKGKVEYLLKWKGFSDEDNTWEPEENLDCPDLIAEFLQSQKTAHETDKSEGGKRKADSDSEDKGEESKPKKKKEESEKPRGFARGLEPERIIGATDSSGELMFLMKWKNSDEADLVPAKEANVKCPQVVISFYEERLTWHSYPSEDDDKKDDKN
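HP1-beta protein (50 nM final) preincubated 30 min at room temperature with biotinylated H3(1-18)K9me3 peptide (50 nM) in PBS pH 7.4, 0.01% Tween-20, then compound added for 30 min. AlphaScreen streptavidin donor/nickel chelate acceptor beads (10 ug/mL final), 30 min dark, luminescence read.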
L3MBTL1 block – qHTS Assay for the Inhibitors of L3MBTL1. Lethal(3)malignant brain tumor-like protein 1 (Homo sapiens), Q9Y468. AlphaScreen L3MBTL1–H3K9me1 peptide binding. Potency, µM (top dose mostly 57.1 µM), inactives show top-dose activity, negative = inhibition, hits mostly inhibitors. actives 0.66% (n = 230,000); note: potency is the fitted concentration of half-maximal effect; % is set by controls: 0 for no effect and ±100 for the full control effect; nearly all actives have a fitted effect of over 60% in size
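AlphaScreen assay: L3MBTL1 (50 nM final) was preincubated 30 min at room temperature with biotinylated H3(1-15)K9me1 peptide (75 nM final), then 30 min with library compounds; streptavidin donor and nickel chelate acceptor beads (10 ug/mL final) added, 30 min dark.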
PI5P4Ka inh – qHTS for Inhibitors of phosphatidylinositol 5-phosphate 4-kinase (PI5P4K); PI5P4Kalpha enzyme, ADP-Glo luminescence, 60 min; stronger effect = lower value; max response, %; actives 1.2% (n = 330,000); active = max response of -50% or lower; inconclusive = between -30% and -50%; inactive = -30% or higher; note: value at the top dose of about 77 µM; % is set by controls: 0 for no effect and ±100 for the full control effect
Target sequence (P48426 whole entry, looked up): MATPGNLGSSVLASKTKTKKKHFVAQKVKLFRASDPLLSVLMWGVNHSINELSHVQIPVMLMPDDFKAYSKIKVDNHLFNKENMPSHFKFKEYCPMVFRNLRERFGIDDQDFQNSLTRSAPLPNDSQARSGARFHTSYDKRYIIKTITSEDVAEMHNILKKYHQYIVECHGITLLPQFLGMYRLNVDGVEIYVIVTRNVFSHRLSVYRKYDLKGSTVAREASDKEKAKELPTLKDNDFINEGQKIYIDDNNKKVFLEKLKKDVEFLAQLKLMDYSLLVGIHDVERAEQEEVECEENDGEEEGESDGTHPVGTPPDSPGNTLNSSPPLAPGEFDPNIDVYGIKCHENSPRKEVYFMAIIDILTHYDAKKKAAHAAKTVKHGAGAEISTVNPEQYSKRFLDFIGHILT
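ADP-Glo luminescence end-point read after a 60 min room-temperature kinase reaction of PI5P4Kalpha plus substrate, initiated with ATP at 5 microM final. Buffer: 0.038 M HEPES pH 7.4, EGTA, 0.1% CHAPS, 5% DMSO.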
JMJD2A Tudor – qHTS Assay for Inhibitors of JMJD2A-Tudor Domain; AlphaScreen JMJD2A-Tudor / H3K4me3 peptide binding; AID 504339, 2011; actives 4.4% (n = 390,000); Lysine-specific demethylase 4A (Homo sapiens), O75164; Potency, µM (highest dose often 114 µM), for the others: top-dose activity change, negative = inhibition, hits mostly inhibitors; note: potency is the fitted concentration of half-maximal effect; % is set by controls: 0 for no effect and ±100 for the full control effect; nearly all actives have a fitted effect of over 50% in size
BAZ2B block – qHTS Assay for Inhibitors of BAZ2B; Bromodomain adjacent to zinc finger domain protein 2B (Homo sapiens), Q9UIF8; AlphaScreen BAZ2B-H3K14Ac peptide displacement; Potency, µM (highest dose often 114 µM), without a hit: at the top dose activity change, negative = inhibition, hits mostly inhibitors; actives 4.4% (n = 360,000); AID 504333, 2011; note: potency is the fitted concentration of half-maximal effect; % is set by controls: 0 for no effect and ±100 for the full control effect; nearly all actives have a fitted effect of over 60% in size
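Protein-peptide AlphaScreen: BAZ2B 50 nM, b-H3K14Ac 50 nM, 1x PBS pH 7.4 + 0.01% Tween-20. Preincubation 30 min RT; cpd 30 min RT (top 110 uM); beads 20 min RT, light-protected.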
G9a block – qHTS Assay for Inhibitors of Histone Lysine Methyltransferase G9a; Histone-lysine N-methyltransferase EHMT2 (Homo sapiens), Q96KQ7; Potency, µM (titrated, usually from 102 µM), inactives show top-dose activity, negative = inhibition, usual class: inhibitors; AID 504332, 2011; actives 8.8% (n = 350,000); G9a H3K9 monomethylation, AlphaScreen, 2 h; note: potency is the fitted concentration of half-maximal effect; % is set by controls: 0 for no effect and ±100 for the full control effect; nearly all actives have a fitted effect of over 75% in size
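Chemiluminescent proximity detection of H3K9 monomethylation, read after 10 min bead incubation in the dark. Reaction: 20 nM G9a, 500 nM biotin-H3K9 peptide, 20 uM SAM cofactor, 2 h, room temperature, following 15 min enzyme-compound preincubation.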
* hit, by the source's call; ! = a repeat was not active; [ ] = remark or other dose. The list is not random: actives were taken first. Their share in the collection is about 11%. Unless noted, calls come from the whole dose curve; as a rule, active = well fitted inhibition curve with a large enough effect; inconclusive = small, poorly fitted or top-dose-only effect; inactive = no such curve, though single readings can be large or run the other way.

`CC1CC(=O)C2=C(C1)Nc1ccccc1SC2c1ccc(F)cc1` (stereo not given) gave HP1b chromo inh 36%, L3MBTL1 block 2%, PI5P4Ka inh -1, JMJD2A Tudor -11%, BAZ2B block -26% and G9a block 1%[59 µM].
`O=C(COC(=O)COc1ccc2ccccc2c1)NC1CCCc2ccccc21` (stereo not given) gave HP1b chromo inh 40%, L3MBTL1 block 8%, PI5P4Ka inh 2, JMJD2A Tudor -6%, BAZ2B block 4% and G9a block 22%[59 µM].
`O=C(NN1C(=O)/C(=C/c2cccs2)SC1=S)c1ccncc1` gave HP1b chromo inh -13%, L3MBTL1 block -13%, PI5P4Ka inh -22, JMJD2A Tudor -31%, BAZ2B block -25% and G9a block 45µM*.
Screening O=C(CC1S/C(=N/N=C/c2ccco2)NC1=O)Nc1ccccc1 (stereo not given) returned HP1b chromo inh 37%, PI5P4Ka inh -4, JMJD2A Tudor -8%, BAZ2B block -22% and G9a block 47%[59 µM].
For COc1cc(NC(=O)c2cccs2)c(C(=O)OCC(=O)NCc2ccco2)cc1OC the results were HP1b chromo inh 15%, PI5P4Ka inh -24, JMJD2A Tudor -22%, BAZ2B block -7% and G9a block -45%[12.7 µM].
Screening COc1ccccc1NC(=O)c1ccc(NC(=O)COC(=O)C2(C)CC2(Cl)Cl)cc1 (stereo not given) returned HP1b chromo inh 3%, L3MBTL1 block -3%, PI5P4Ka inh -6, JMJD2A Tudor 79µM*, BAZ2B block -7% and G9a block -4%[59 µM].
CCOc1ccc(NC(=O)c2cc(C)nc3c2c(C)nn3-c2cccc(F)c2)cc1 was read as HP1b chromo inh 22%, JMJD2A Tudor 5%, BAZ2B block 9%[57.1 µM] and G9a block -7%[59 µM].
For COc1cccc(NC(=O)CCSc2nc(-c3ccco3)cc(C(F)(F)F)n2)c1 the results were HP1b chromo inh 47%, JMJD2A Tudor 7%, BAZ2B block 8% and G9a block 5%[59 µM].
For COc1ccccc1CN(Cc1ccco1)c1cnc(S(C)(=O)=O)nc1C(=O)Nc1cc(C)ccc1C the results were HP1b chromo inh 1%, JMJD2A Tudor inconclusive, BAZ2B block -39% and G9a block inconclusive.
For COC(=O)C1=C(C)OC(N)=C(C#N)C1c1cc2cccc(C)c2nc1Cl (stereo not given) the results were L3MBTL1 block -9%, BAZ2B block 79µM* and G9a block 22µM*.
Cc1ccc2c(c1)C(=O)C(=O)N2Cc1ccccc1 was read as HP1b chromo inh inconclusive, L3MBTL1 block -4%, PI5P4Ka inh 0 and JMJD2A Tudor inconclusive.
For O=[N+]([O-])c1ccc(-c2cc(-c3ccncc3)nc3ccc4ccccc4c23)cc1 the results were HP1b chromo inh 2%, L3MBTL1 block -9%, JMJD2A Tudor -22%, BAZ2B block inconclusive and G9a block 45µM*.
Screening Clc1ccc(CNc2nc(CN3CCOCC3)nc3scc(-c4ccccc4)c23)cc1 returned HP1b chromo inh -21%, L3MBTL1 block -19%, PI5P4Ka inh 19, JMJD2A Tudor inconclusive, BAZ2B block 50µM* and G9a block inconclusive.
Cc1ccc(NC(=O)c2cc(NC(=O)/C=C\C(=O)O)ccc2N2CCCCC2)cc1 was read as HP1b chromo inh 4%, PI5P4Ka inh -69*, JMJD2A Tudor -30%, BAZ2B block inconclusive and G9a block -6%.
`O=C(Nc1nnc(S(=O)(=O)N2CCCCCC2)s1)c1ccccc1Cl` gave HP1b chromo inh 50%, L3MBTL1 block -1%, PI5P4Ka inh -9, JMJD2A Tudor inconclusive, BAZ2B block inconclusive and G9a block 10µM*!.
Screening COc1ccc(C)cc1NC(=O)CSc1ccc(-c2ccccn2)nn1 returned HP1b chromo inh 14%, PI5P4Ka inh 3, JMJD2A Tudor 4.5µM*, BAZ2B block 3.5µM* and G9a block 29%.
CCOc1ccc(N2C(=O)/C(=C/c3ccco3)N(C)C2=S)cc1 was read as HP1b chromo inh 4%, L3MBTL1 block -12%, PI5P4Ka inh -2, JMJD2A Tudor -28%, BAZ2B block -6% and G9a block 10µM*.
For COc1ccc(C2C(C(=O)c3sc(C)nc3C)=C(O)C(=O)N2CCN2CCOCC2)cc1 (stereo not given) the results were HP1b chromo inh 20%, L3MBTL1 block -24%, PI5P4Ka inh 9, JMJD2A Tudor 50µM*, BAZ2B block 17% and G9a block inconclusive.
`Cc1cccc(-c2nc(Nc3ccc(N4CCOCC4)cc3)c3ccccc3n2)c1` gave HP1b chromo inh -35%, L3MBTL1 block -21%, PI5P4Ka inh 4, JMJD2A Tudor 40µM*, BAZ2B block 25µM* and G9a block 7.1µM*.
O=c1c2ccccc2nnn1CSc1nnc(COc2ccc(Cl)cc2)n1Cc1ccco1 was read as HP1b chromo inh -13%, L3MBTL1 block 4%, PI5P4Ka inh 0, JMJD2A Tudor inconclusive, BAZ2B block inconclusive and G9a block 16%[0.0925 µM].
For O=S(=O)(Nc1cccc(-c2ccc(N3CCCCC3)nn2)c1)c1ccc(Cl)s1 the results were HP1b chromo inh 21%[57 µM], JMJD2A Tudor -20%, BAZ2B block -9% and G9a block -7%[59 µM].
CCOC(=O)c1cnn(-c2ccc(C(F)(F)F)cn2)c1N was read as HP1b chromo inh 30%, JMJD2A Tudor -5%, BAZ2B block -5% and G9a block 8%[59 µM].
Screening CCOc1ccc(NC(=O)c2sc(-n3nc(C)c(CCC(C)C)c3C)nc2C)cc1 returned HP1b chromo inh 56%, JMJD2A Tudor 9%, BAZ2B block -25% and G9a block 15%[59 µM].
Cc1ccc(CCNC(=O)C2CCCN(S(=O)(=O)c3ccc4c(c3)oc(=O)n4C)C2)cc1 (stereo not given) was read as HP1b chromo inh 47%, JMJD2A Tudor 0%, BAZ2B block -10% and G9a block -26%[59 µM].
For COc1ccc2c(CNC3CCC(C)CC3)c(C(=O)O)n(Cc3ccccc3)c2c1 (stereo not given) the results were HP1b chromo inh 18%, JMJD2A Tudor -16%, BAZ2B block inconclusive and G9a block -29%[59 µM].
`CCOC(=O)c1c(C)oc2nc(C)nc(NCc3ccccc3Cl)c12` gave HP1b chromo inh 52%, JMJD2A Tudor 20%, BAZ2B block 0%[57.1 µM] and G9a block -5%[59 µM].
For CC(C)CCNC(=O)C1CCN(C(=O)c2cc3sccc3n2Cc2ccc(Cl)cc2)CC1 the results were HP1b chromo inh 33%, JMJD2A Tudor 5%, BAZ2B block -21% and G9a block 6%[59 µM].
For CC1CCCN(C(=O)C2CC(=O)N(c3ccc(Cl)cc3)C2)C1 (stereo not given) the results were HP1b chromo inh -20%, PI5P4Ka inh -1, JMJD2A Tudor -21%, BAZ2B block -3% and G9a block 45µM*.
